Results as given in ChEMBL document CHEMBL3988442, “University of Dundee, Small-Polar-MMV Screening Library” (2021).
For some assays here: Potency and affinity values are given separately.

Tests used:
Parameters in all cases: scale not given: direction of the effect not stated beside the values
[1] = target: Protein translocase subunit SecA (Escherichia coli (strain K12)) (UniProt P10408); assay: Assay to Identify E. coli SecA ATPase Inhibitors; assay type: functional; conditions: 30 µM
[2] = target: T1, Ubiquitin-activating enzyme e1, putative (Leishmania donovani (strain BPK282A1)) (UniProt E9BSI1); assay: Leishmania donovani Ubiquitin Activating Enzyme (LdE1); assay type: functional; conditions: 30 µM
T1 sequence (whole entry): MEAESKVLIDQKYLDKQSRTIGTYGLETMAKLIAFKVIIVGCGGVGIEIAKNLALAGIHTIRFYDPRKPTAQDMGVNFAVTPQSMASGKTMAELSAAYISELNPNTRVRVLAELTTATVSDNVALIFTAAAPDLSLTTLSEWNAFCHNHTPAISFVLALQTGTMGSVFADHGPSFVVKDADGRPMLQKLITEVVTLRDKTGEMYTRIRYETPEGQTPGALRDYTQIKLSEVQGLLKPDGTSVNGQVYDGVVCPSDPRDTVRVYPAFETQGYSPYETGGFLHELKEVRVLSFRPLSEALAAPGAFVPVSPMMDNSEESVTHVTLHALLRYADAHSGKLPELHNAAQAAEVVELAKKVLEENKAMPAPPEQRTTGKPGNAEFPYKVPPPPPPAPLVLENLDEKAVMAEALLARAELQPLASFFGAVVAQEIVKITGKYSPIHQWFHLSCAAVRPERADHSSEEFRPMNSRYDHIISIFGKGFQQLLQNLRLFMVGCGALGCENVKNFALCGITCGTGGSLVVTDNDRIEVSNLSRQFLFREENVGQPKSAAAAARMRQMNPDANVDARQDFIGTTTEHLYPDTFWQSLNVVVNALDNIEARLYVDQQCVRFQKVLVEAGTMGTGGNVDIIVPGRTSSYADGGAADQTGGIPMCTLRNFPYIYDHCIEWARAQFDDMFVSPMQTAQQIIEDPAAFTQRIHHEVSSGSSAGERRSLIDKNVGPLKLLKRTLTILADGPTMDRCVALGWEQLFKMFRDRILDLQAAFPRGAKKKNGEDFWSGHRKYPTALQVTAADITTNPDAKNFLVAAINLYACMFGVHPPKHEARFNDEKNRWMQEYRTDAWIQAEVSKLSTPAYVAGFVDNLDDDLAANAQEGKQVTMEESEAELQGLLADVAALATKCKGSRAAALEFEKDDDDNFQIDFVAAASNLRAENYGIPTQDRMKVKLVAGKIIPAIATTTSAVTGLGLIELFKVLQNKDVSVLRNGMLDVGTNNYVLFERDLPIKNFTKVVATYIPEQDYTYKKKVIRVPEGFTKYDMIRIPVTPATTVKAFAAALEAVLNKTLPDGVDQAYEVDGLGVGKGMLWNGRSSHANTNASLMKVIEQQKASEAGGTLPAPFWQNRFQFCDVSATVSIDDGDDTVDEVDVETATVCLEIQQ

[3] = target: AMP-activated protein kinase, AMPK (Homo sapiens) (UniProt P54646+O43741+P54619+Q9UGJ0+Q9Y478+Q13131+Q9UGI9); assay: AMP-dependent Kinase enzyme assay. An in vitro enzyme assay that detects ADP turnover that is directly proportional to AMPK activity. This uses naive AMPK that is activated during the assay with MK-8722; assay type: functional; conditions: 30 µM
[4] = target: Sialic acid-binding Ig-like lectin 9 (Homo sapiens) (UniProt Q9Y336); assay: Hs-Siglec9 ALPHAscreen SOP 20170721; conditions: 10 µM
Trypanosoma cruzi = assay: Trypanosoma cruzi phosphomannomutase and mannose-1-phosphate guanylyltransferase assay; assay type: functional; conditions: 10 µM
[5] = target: T2, Arginase-2, mitochondrial (Homo sapiens) (UniProt P78540); assay: in vitro enzyme assay to detect the production of urea directly proportional to the activity of Arginase II; assay type: functional; conditions: 33.3 µM; note: in the data most compounds retested in dose-response had high values
T2 sequence (whole entry): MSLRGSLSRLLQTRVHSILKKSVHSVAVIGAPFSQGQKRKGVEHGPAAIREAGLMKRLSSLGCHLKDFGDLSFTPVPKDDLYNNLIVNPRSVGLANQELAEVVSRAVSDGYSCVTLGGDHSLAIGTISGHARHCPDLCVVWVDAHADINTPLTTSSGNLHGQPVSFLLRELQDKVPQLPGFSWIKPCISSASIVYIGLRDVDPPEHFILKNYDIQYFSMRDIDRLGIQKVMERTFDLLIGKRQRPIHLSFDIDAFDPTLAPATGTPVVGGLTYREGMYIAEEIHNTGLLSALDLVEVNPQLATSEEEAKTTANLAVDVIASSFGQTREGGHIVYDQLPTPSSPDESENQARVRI

[6] = target: T3, Proteasome subunit beta (Trypanosoma cruzi) (UniProt O96673); assay: Trypanosoma cruzi proteasome chymotrypsin-like activity (TcProtChymo) assay.; note: in the data most compounds retested in dose-response had high values; assay type: functional; conditions: 9.37 µM
T3 sequence (whole entry): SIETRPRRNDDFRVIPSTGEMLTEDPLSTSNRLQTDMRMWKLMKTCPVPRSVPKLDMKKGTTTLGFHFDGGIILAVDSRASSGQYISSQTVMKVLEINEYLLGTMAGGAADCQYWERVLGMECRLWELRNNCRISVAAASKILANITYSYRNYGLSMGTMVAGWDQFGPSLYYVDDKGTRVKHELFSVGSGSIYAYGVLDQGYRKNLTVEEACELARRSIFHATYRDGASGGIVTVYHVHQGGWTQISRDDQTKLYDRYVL

Homo sapiens = species on record: Homo sapiens; assay: To identify inhibition of the IFN signalling (Jak-Stat) pathway via expression of an eGFP reporter gene under the control of an IFN-stimulated response element (ISRE) containing MxA promoter.; assay type: functional; conditions: 30 µM
[7] = target: T4, Tyrosyl-tRNA synthetase, putative (Trypanosoma cruzi (strain CL Brener)) (UniProt Q4DSP6); assay: Trypanosoma cruzi tyrosyl tRNA synthetase (TcYRS) _High Tyrosine SOP; assay type: functional; conditions: 30 µM; note: in the data most compounds retested in dose-response had high values
T4 sequence (whole entry): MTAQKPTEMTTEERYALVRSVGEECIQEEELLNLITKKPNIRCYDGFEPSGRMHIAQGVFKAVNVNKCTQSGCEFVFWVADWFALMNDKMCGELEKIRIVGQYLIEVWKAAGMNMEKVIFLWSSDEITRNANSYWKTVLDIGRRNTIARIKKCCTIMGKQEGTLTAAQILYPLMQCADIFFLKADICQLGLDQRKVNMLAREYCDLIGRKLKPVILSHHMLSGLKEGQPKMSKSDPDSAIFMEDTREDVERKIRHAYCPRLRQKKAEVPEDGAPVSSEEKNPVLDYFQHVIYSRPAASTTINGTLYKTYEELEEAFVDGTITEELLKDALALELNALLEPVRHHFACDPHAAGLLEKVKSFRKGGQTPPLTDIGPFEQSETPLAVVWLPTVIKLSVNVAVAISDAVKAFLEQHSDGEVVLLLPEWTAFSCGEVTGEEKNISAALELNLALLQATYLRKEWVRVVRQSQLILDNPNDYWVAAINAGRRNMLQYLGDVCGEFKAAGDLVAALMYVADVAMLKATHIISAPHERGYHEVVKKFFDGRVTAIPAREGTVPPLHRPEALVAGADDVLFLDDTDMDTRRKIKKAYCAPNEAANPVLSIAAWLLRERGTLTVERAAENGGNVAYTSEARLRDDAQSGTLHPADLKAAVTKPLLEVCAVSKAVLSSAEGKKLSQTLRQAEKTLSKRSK

[8] = target: T4, Tyrosyl-tRNA synthetase, putative (Trypanosoma cruzi (strain CL Brener)); assay: Trypanosoma cruzi tyrosyl tRNA synthetase (TcYRS) SOP; assay type: functional; conditions: 30 µM
[9] = target: Chromo domain-containing protein 1 (Saccharomyces cerevisiae (strain ATCC 204508 / S288c) (Baker's yeast)) (UniProt P32657); assay: ScCHD-1 Enzyme Inhibition Assay; assay type: functional; conditions: 30 µM; note: in the data most compounds retested in dose-response had high values
Chromo domain-containing protein 1 (Saccharomyces cerevisiae (strain ATCC 204508 / S288c) (Baker's yeast)), sequence (P32657 whole entry, the tested form may be a part): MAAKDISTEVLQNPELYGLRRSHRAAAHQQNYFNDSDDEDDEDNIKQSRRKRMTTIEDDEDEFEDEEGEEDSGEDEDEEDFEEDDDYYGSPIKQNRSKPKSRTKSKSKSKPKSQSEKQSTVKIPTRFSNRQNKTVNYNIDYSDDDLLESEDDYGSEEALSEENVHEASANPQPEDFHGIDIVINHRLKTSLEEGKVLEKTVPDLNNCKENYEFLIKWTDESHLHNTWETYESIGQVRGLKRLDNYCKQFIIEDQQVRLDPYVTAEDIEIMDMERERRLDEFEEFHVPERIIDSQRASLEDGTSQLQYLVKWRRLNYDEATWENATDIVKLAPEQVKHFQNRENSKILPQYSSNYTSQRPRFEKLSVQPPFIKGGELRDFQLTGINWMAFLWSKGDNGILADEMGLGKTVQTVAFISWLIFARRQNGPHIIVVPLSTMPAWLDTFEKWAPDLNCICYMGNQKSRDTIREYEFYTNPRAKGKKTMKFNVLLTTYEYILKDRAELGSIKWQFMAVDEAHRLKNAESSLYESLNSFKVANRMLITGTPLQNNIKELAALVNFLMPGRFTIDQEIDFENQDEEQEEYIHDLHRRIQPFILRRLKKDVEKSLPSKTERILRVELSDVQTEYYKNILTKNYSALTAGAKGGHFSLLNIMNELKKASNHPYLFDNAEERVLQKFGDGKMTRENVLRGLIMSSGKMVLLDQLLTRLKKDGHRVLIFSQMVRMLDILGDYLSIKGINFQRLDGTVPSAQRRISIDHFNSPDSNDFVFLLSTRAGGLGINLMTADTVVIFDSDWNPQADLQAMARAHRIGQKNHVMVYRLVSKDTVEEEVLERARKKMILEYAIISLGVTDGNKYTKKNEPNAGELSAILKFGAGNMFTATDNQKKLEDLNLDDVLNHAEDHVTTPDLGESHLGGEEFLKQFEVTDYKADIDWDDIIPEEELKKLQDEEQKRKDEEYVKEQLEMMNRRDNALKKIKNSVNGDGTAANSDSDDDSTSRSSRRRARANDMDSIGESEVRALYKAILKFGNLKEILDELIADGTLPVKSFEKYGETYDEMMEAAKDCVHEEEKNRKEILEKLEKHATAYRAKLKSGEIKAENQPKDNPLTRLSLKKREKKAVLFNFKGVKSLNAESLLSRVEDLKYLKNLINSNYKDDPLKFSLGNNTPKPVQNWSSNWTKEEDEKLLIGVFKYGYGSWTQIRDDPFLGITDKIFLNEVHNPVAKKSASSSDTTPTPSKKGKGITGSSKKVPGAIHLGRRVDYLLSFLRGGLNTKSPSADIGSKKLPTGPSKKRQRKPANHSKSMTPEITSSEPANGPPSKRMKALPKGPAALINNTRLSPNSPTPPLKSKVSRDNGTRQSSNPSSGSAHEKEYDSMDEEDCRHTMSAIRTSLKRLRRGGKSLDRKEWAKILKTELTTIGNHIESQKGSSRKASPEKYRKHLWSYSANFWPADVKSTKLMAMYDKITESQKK

Sialic acid-binding Ig-like lectin 9 (Homo sapiens), sequence (Q9Y336 whole entry): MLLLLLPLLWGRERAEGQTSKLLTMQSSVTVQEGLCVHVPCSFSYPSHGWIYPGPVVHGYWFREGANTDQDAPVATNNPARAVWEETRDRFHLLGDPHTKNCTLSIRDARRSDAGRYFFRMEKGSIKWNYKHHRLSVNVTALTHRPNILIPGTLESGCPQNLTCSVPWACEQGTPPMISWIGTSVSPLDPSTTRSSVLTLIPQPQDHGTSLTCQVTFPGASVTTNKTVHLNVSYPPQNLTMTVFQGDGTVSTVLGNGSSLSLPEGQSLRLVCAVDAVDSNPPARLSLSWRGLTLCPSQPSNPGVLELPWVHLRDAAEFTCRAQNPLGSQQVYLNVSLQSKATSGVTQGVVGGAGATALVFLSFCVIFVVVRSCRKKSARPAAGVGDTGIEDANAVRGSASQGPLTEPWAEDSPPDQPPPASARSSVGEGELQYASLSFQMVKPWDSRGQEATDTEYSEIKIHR
Protein translocase subunit SecA (Escherichia coli (strain K12)), sequence (P10408 whole entry): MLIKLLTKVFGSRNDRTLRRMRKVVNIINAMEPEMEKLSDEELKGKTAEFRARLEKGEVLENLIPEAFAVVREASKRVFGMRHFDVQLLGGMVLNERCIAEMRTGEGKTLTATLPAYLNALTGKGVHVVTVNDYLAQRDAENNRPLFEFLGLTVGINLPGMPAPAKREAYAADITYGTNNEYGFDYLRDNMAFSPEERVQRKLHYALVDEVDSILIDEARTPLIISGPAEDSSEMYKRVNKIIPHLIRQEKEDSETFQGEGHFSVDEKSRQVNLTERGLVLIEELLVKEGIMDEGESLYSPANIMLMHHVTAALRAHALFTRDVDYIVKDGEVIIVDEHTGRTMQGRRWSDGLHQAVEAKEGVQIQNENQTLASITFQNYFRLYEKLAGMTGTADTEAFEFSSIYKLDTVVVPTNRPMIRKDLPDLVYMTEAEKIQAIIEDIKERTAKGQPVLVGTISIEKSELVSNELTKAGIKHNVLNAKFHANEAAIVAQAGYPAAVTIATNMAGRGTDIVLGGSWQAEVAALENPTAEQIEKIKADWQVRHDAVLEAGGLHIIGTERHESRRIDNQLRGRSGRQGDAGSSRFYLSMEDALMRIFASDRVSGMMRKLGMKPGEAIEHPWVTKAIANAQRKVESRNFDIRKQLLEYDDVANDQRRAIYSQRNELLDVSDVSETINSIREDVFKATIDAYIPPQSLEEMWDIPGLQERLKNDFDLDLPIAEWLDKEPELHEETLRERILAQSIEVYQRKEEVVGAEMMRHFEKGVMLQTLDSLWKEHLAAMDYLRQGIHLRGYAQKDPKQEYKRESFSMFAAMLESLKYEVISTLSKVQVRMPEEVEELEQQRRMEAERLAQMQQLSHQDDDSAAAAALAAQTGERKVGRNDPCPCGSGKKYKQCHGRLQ

Structure (SMILES) | Percent Effect [1] | Percent Effect [2] | Percent Effect [3] | Percent Effect [4] | Percent Effect (Trypanosoma cruzi) | Percent Effect [5] | Percent Effect [6] | Percent Effect (Homo sapiens) | Percent Effect [7] | Percent Effect [8] | Percent Effect [9]
Cc1ccc(C(NC(=O)[C@H]2CC[C@@H](O)CC2)c2cccnc2)cc1C (stereo not given in full) | -7.06% | 5.33% | 2.02% | 2.58% | -1.07% | 4.17% | 8.2% | -9.12% | 0.546% | 8.64% | -6.38%
FC(F)(F)Cc1noc(CN2CCCC2c2noc(C3CC3)n2)n1 (stereo not given) | -1.65% | 13.5% | -5.95% | 4.29% | 4.06% | -10.8% | 5.59% | 7.37% | 7.39% | 23.5% | -9.28%
COCc1cccc(C(=O)N2CCCCC2c2nccs2)c1 (stereo not given) | -2.42% | -2.7% | -6.81% | -4.58% | 5.75% | 2.81% | 7.75% | -4.26% | 3.45% | 3.7% | -4.87%
CCn1cc(NC(=O)NCC(O)CN2CCc3ccccc3C2)cn1 (stereo not given) | -1.09% | 23.4% | -8.59% | -13.8% | -0.0979% | -6.53% | 18.2% | 34.1% | 8.57% | 30.6% | -18.1%
Cc1cc(CNc2ccc(C(=O)N3CCCC(C)C3)cc2C)no1 (stereo not given) | -4.07% | 10.4% | 0.477% | -5.45% | -6.18% | -1.42% | 3.72% | 37.9% | 5.83% | 14.6% | -5.48%
CCN(Cc1ccc2c(c1)OCO2)C(=O)CCc1c(C)nc(C)[nH]c1=O | -1.41% | 5.26% | 1.51% | 7.45% | -4.32% | 9.96% | 6.85% | 21.9% | 3.43% | 9.76% | -1.69%
O=C(NCCNc1cnccn1)N1CCCC1 | -4.38% | 6.33% | 8.17% | -3.74% | -2.56% | 1.94% | 5.15% | 8.14% | 1.04% | 5.06% | -18.6%
Fc1ccccc1CN1C[C@@H](OCc2ccncc2)[C@H]2OCCC[C@H]21 | -4.8% | 10.4% | 6.84% | 10.2% | 4.62% | -13.8% | 5.49% | 6.56% | 7.53% | 16.1% | -1.04%
CCn1ccnc1CN1CCCC(CO)(Cc2cccc(Cl)c2)C1 (stereo not given) | -5.53% | 2.7% | -2.31% | 28.9% | 3.23% | -1.24% | 3.18% | -2.28% | 2.15% | 11.1% | -1.59%
Cc1cccc(CS(=O)(=O)CC(=O)NCCCOC(C)C)c1 | -4.74% | 18.2% | -13.1% | 5.88% | 9.74% | 3.92% | 4.05% | 23.9% | 7.77% | 24.4% | -10.7%
